# From PubChem BioAssay
# Vaccinia Venus: vaccinia inhibition (Venus reporter); Vaccinia virus Venus reporter expression, fluorescence; Potency, µM (top dose mostly 36.5 µM), without a hit: at the highest dose activity change, negative = inhibition, actives largely listed as inhibitors; 330,000 tested, 0.46% active; AID 720580; calls by dose curve; tested in A549 cells; further: potency means the concentration at half of the fitted maximal effect; on the % scale 0 is the no-effect control and ±100 the full control effect; nearly all actives have a fitted effect of over 30% in size
# Shiga toxin inh: Shiga toxin inhibition; 290,000 tested, 9.2% active; Vero cells, Shiga toxin protein synthesis inhibition reporter; inhibition, % at 38.7 µM; in the data active means inhibition mostly above about 28%, no sharp cut-off; inactive means mostly below about 43%; further: 0% is about no effect
# Cycloheximide cs: counter-screen for Shiga toxin inhibitors: cycloheximide protein synthesis inhibition; cell reporter, cycloheximide protein synthesis inhibition counterscreen; max response, %; 300,000 tested, 12% active; AID 2314; in the data active means max response mostly above about 13%, no sharp cut-off; inactive means mostly below about 14%; further: read at 38.3 µM for the half of the compounds with a filed dose; 0% is about no effect
# Vaccinia mCherry: vaccinia inhibition (mCherry reporter) | AID 720579 | Vaccinia virus mCherry reporter infection, fluorescence | Potency, µM (doses to about 36.5 µM), without a hit: top-dose activity change, negative = inhibition, hits mostly inhibitors | 310,000 tested, 0.63% active; calls by dose curve; tested in A549 cells; further: potency means the concentration at half of the fitted maximal effect; on the % scale 0 is the no-effect control and ±100 the full control effect; nearly all actives have a fitted effect of over 35% in size
# MARV entry inh: inhibitors of Marburg virus binding or cell entry; Potency, µM (highest dose often 37.8 µM), without a hit: at the top dose activity change, negative = inhibition, most hits filed as inhibitors; 300,000 tested, 1.8% active; Marburg virus pseudotyped entry inhibition, cell reporter; calls by dose curve; tested in HEK293 cells; further: potency means the concentration at half of the fitted maximal effect; on the % scale 0 is the no-effect control and ±100 the full control effect
# Lassa entry inh: blocks Lassa virus binding to or entry into cells. Lassa virus pseudotype entry inhibition, cell reporter. Potency, µM (doses to about 37.9 µM), without a hit: at the top dose activity change, negative = inhibition, most hits filed as inhibitors. 300,000 tested, 1.2% active. AID 540256; calls by dose curve; tested in HEK293 cells; further: potency means the concentration at half of the fitted maximal effect; on the % scale 0 is the no-effect control and ±100 the full control effect; nearly all actives have a fitted effect of over 50% in size
# Starred values were filed as active, the others as inactive; i = inactive; ? = inconclusive; · = not tested or not shown; ! = not active in a repeat; [ ] = dose if it differs, or a comment. This excerpt belongs to a sample that is enriched for hits.
SMILES,Vaccinia Venus,Shiga toxin inh,Cycloheximide cs,Vaccinia mCherry,MARV entry inh,Lassa entry inh
CCc1cc2c(=O)c(-c3ccc4c(c3)OCCO4)coc2cc1OC(=O)c1ccco1,·,93*,38*,·,?,?
CN(C)c1ccc(NC(=O)Nc2ccc3snnc3c2)cc1,-14%,45*,27*,-13%,11%,21%
Nc1ccc2nc(-c3cccs3)[nH]c2c1,-15%,52*,20*,-26%,12%,12%
CC(C)c1ccc(NC(=O)[C@H](NC(=O)[C@@H]2Cc3ccccc3CN2)c2ccccc2)cc1,-26%,35,34*,-4%,4µM*,0%[46.1 µM]
CCc1cc2c(nc1CC)CCN(CCC(C)=NOC[C@@H](C)[C@H](OCc1ccccc1)C(C)C)C2,·,·,·,·,-17%[14.2 µM],·
COc1ccc(NC(=O)C(=S)N2CCCC2)cc1,-8%,35,30*,-4%,?,?
CCOc1ccccc1CNC(=O)c1cc(-c2ccc(C)c(C)c2)nc2ccccc12,-11%,·,·,-10%,·,-15%[46.1 µM]
O=c1cc(-c2ccncc2)oc2ccccc12,-24%,23,10,-25%,?,8%
COc1cccc(Nc2nc(-c3ccc(O)cc3)cs2)c1,·,78,35*,·,22%,6%
COCCNC(=O)C1(C)CCN(C(=O)c2sccc2C)C1 (stereo not given),2%,·,·,-8%,·,·
CCC(C)n1c(=O)c(C(=O)Nc2ccccc2S(N)(=O)=O)c(O)c2ccccc21 (stereo not given),?,8,1,13µM*,?,?
COc1ccc(NC(=O)Cn2cccc2)cc1Cl,-15%,-12,-3,i,7%,54%[14.3 µM]
COc1ccc(NC2=CC(=O)CC(c3ccccc3)C2)c(OC)c1 (stereo not given),?,28,37*,?,?,?
CCOc1nc(-c2ccccc2)ccc1-c1noc(-c2cccnc2)n1,-12%,·,·,i,-2%[46.1 µM],3%
COc1cccc(NC(=O)CCc2c(C)nc3nc(CNC(=O)c4cccc(F)c4)nn3c2C)c1,-4%,2,2,-2%,1%[46.1 µM],14%[46.1 µM]
Cn1ccnc1SCCNC(=O)CCc1nnc(CCCCc2ccccc2)o1,-11%,23*,12,-3%,-1%[46.1 µM],19%[46.1 µM]
CC(=O)c1c(C)[nH]c(C(=O)OCc2ccccc2)c1C,-21%,120*,38*,-21%,?,?
Cc1ccc(Sc2c(C)nn(C(C)(C)C)c2OC(=O)C(C)(C)C)cc1,11%,·,·,-6%,-6%[46.1 µM],9%[46.1 µM]
Cc1cc(S(=O)(=O)N2CCOCC2)ccc1OCC(=O)Nc1ccc(F)cc1,-6%,-17,-5,-6%,18%[46.1 µM],2%
CCCNC[C@H](O)COc1ccccc1C(=O)CCc1ccccc1,·,·,·,·,7.1µM*,·
CCC(=O)Nc1ccccc1C(=O)OCc1cc(=O)n2cc(C)sc2n1,-17%,·,·,-15%,·,?
COc1ccc(-c2csc(NCc3ccco3)n2)cc1C,-22%,114*,24*,·,4%,-4%
Cc1nc(Nc2ccc(S(N)(=O)=O)cc2)sc1-c1ccccc1,-14%,47,31*,?,?,-9%[46.1 µM]
COc1ccc(NC(=O)Nc2ccc(N(C)C)cc2)cc1,·,97*,30*,·,13%,-14%
CC(C)(C)c1ccc(C(=O)N2CCC2(C)C(=O)Nc2cccc3ncccc23)cc1 (stereo not given),-18%,·,·,?,·,·
SMILES,Vaccinia Venus,Shiga toxin inh,Cycloheximide cs,Vaccinia mCherry,MARV entry inh,Lassa entry inh
CCC(=O)Nc1cccc(NC(=S)NC(=O)c2ccc(C)cc2)c1,-25%,102*,46*,-14%,·,·
CC(C)Cc1nc2cc(NS(=O)(=O)N(C)C)cc(C(=O)N3CC4(C)CC3CC(C)(C)C4)c2n1C (stereo not given),15%,·,·,-2%,·,·
O=C(/C=C/c1ccco1)N1CCN(S(=O)(=O)/C=C/c2ccccc2)CC1,-7%,49,30*,-18%,-9%,2%
Cc1nnc(SCC(=O)Nc2ccc(S(=O)(=O)N3CCCCC3)cc2)s1,39%,31,-2,0%,5%,16%
COc1ccc(-c2c(C)nc3c(-c4ccsc4)cnn3c2N)cc1,·,85*,33*,·,·,·
C/C(CC(=O)Nc1cccc(Cl)c1C)=N\NC(=O)Cc1csc(N)n1,·,18,16,·,·,·
CN(C)C1=NC(=O)/C(=C/c2ccc(-c3ccc(S(N)(=O)=O)cc3)o2)S1,·,-7,-4,·,·,·
Cc1ccc(OCC(=O)Nc2nnc(C3CCCO3)s2)c(Br)c1 (stereo not given),-11%,70*,15,i,14%[46.1 µM],·
O=C(Nc1cccc(Cl)c1)c1ccc2c(=O)n3c(nc2c1)CCCCC3,-28%,102*,41*,?,?,?
Cc1ccc2nc(-c3ccc(O)cc3)oc2c1,-6%,14,19*,-29%,5.6µM*,?
O=C(NCCc1ccccc1)c1ccccc1NC(=O)C1CC=CCC1C(=O)O (stereo not given),-10%,70*,61*,i,?,-13%
CC(C)(C)c1ccc(C(=O)CCCSC2=C(C#N)C(c3ccco3)C3=C(CCCC3=O)N2)cc1 (stereo not given),·,-2,4,·,?,?
C[C@@H]1CN([C@H](C)CO)C(=O)CCCn2cc(nn2)CO[C@H]1CN(C)C(=O)Nc1ccc2c(c1)OCCO2,-16%,·,·,-10%,·,·
C[C@H](CO)N1C[C@H](C)[C@@H](CN(C)S(=O)(=O)c2ccc(Oc3ccccc3)cc2)OCc2cnnn2CCCC1=O,-6%,·,·,i,·,·
COCCNC(=O)c1cc(Br)ccc1Cl,·,-6,-1,·,9%,0%
O=C(Nc1ccc([N+](=O)[O-])cc1)Nc1ccon1,-13%,-5,-1,-6%,?,-9%[46.1 µM]
CCN1CCN(Cc2ccc(NC(=O)c3cc(NC(=O)c4cnnc5ccccc45)cc(OC)c3)cc2C(F)(F)F)CC1,10µM*,-4,-4,?,·,·
COC(=O)C1=C(C)N(Cc2ccccc2)C(=NCCc2ccc(O)cc2)NC1c1ccc(Br)cc1 (stereo not given),·,·,·,·,2%[14.2 µM],·
CCOC(=O)C(C)/C(C)=N/NC(N)=S (stereo not given),?,20,-2,22µM*,2%,19%
CN(C)S(=O)(=O)c1ccc(NC(=O)CCNC(=O)c2ccc([N+](=O)[O-])cc2)cc1,-7%,0,3,-14%,-6%[46.1 µM],-9%[46.1 µM]
O=C(CN1C(=O)c2ccccc2S1(=O)=O)c1ccccc1F,-9%,-5,9,-6%,?,?
COc1cc(/C=N/NC(=O)c2cc(C3CC3)[nH]n2)ccc1O,·,40,16*,·,·,·
Cc1cc(N/N=C/c2ccncc2)nc2ccccc12,·,49*,14,·,?,?
CC(=O)Nc1ccc(C(=O)Cn2nnc3ccccc3c2=O)cc1,-7%,50*,13*,-8%,?,35%[14.3 µM]
c1ccc(OCCSc2nnnn2C2CCCCC2)cc1,-15%,95*,30*,·,-5%,14µM*
CCOC(=O)c1sc2nc(-c3ccccc3)ccc2c1N,1%,67*,92*,-12%,?,?
COc1ccc(-c2ccc3c(N)c(C(=O)Nc4cc(F)ccc4C)sc3n2)cc1,-11%,·,·,-17%,?,5%[46.1 µM]
